Most compounds without a hit are left out; they make up all but 3.1% or so of the library.
Tau ThT inhib – inhibitors of human tau fibril formation, thioflavin T binding. recombinant tau K18 P301L, heparin-induced fibrillization, ThT fluorescence. 270,000 tested, 2.1% active. AID 1460. Potency, µM (titrated, usually from 57.4 µM), without a hit: top-dose activity, negative = inhibition, usual class: inhibitors. P10636; note: nearly all actives have a fitted effect of over 55% in size
Target sequence (P10636 561-689 P618L limits assumed): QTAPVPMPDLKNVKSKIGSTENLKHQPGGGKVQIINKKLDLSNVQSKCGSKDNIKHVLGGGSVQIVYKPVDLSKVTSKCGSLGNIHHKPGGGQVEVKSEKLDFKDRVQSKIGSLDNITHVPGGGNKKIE
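Using a mix of unlabeled (15 uM) and Alexa 594-labeled (0.24 uM) tau K18 P301L, heparin-triggered fibrillization over 6 hr at 37 C was scored by ThT fluorescence.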
TRb SRC2 PPI – inhibitors of human thyroid hormone receptor beta-SRC2 interaction. P10828. TRbeta-SRC2 peptide binding, fluorescence polarization; receptor liganded with 1 µM T3. Potency, µM (series often up to 106 µM), for the others: top-dose activity change, negative = inhibition, actives largely listed as inhibitors. 280,000 tested, 0.065% active;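 note: plate controls were bound peptide for no effect and peptide without receptor for full effect; nearly all actives have a fitted effect of over 50% in size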
Target sequence (P10828 whole entry, looked up): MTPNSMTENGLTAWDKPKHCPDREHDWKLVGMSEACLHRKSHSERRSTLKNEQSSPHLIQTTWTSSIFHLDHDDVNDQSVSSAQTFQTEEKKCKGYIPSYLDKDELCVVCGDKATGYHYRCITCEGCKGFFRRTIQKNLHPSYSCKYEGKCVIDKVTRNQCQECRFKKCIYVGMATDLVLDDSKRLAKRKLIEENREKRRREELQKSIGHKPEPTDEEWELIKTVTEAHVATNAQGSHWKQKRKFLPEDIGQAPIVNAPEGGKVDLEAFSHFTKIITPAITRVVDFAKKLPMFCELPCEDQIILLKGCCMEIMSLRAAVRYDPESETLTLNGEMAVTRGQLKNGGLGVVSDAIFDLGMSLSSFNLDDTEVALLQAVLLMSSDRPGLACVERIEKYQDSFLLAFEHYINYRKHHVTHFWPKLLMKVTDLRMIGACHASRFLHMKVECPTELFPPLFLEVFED
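A fluorescence polarization screen tested compounds at multiple concentrations against complex formation between 0.6 uM TRb ligand-binding domain and 20 nM Texas Red SRC2 peptide, with 1 uM T3 present; readout after 5 hr.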
RGS12 GoLoco inh – inhibitors of human Gai1-RGS12 GoLoco interaction (red fluorophore); P63096; Gai1:RGS12 GoLoco peptide FP, rhodamine, 10 min; Potency, µM (series often up to 61.6 µM), for inactives: top-dose activity, negative = inhibition, actives largely listed as inhibitors; 230,000 tested, 0.44% active; active = well fitted inhibition curve with a large enough effect, not every such curve was filed as active; inactive = no such curve, though single readings can be large or run the other way; note: nearly all actives have a fitted effect of over 30% in size
Tau FP inhib – blocks human tau fibril formation measured by polarization; K18 P301L tau heparin fibrillization, Alexa594 FP, 6 h; Potency, µM (series often up to 57.7 µM), inactives show top-dose activity, negative = inhibition, hits mostly inhibitors; 280,000 tested, 0.39% active; AID 1468; note: nearly all actives have a fitted effect of over 55% in size
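Steps: dispense K18 P301L tau (15 uM plus 0.24 uM Alexa 594 tracer, final) in pH 7 sodium acetate; add compound; add heparin (20 uM final); incubate 6 hr, 37 C; add ThT (30 uM final); after 1 hr ambient, read FP.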
TR SRC2 fluor cs – Texas Red fluorescence interference in TRb-SRC2 counter-screen | TRb/SRC2 Texas Red total fluorescence interference | Potency, µM (doses to about 106 µM), for the others: at the highest dose fluorescence change, negative = quenching | 280,000 tested, 0.29% active; active = well fitted curve in either direction with a large enough effect; inconclusive = small, poorly fitted or top-dose-only effect
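Flags fluorescent or light-absorbing compounds by total fluorescence, S + 2P, at 555 nm excitation and 632 nm emission. Mixture: 20 nM Texas Red SRC2 peptide, 0.6 uM human TRb LBD, 1 uM T3, 5% DMSO; compound exposure 5 h at ambient temperature.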
Tau fluor cs – counter-screen for tau fibril formation inhibitors. 280,000 tested, 0.93% active. Potency, µM (titrated, usually from 57.7 µM), for inactives: at the top dose activity change, negative = decrease. tau K18 P301L Alexa594 fluorescence, heparin fibrillization; note: nearly all actives have a fitted effect of over 55% in size
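Human tau K18 P301L (15 uM unlabeled, 0.24 uM Alexa 594-labeled) in 100 mM sodium acetate pH 7 with 20 uM heparin, 6 hr at 37 C. ThT 30 uM added, 1 hr ambient; Alexa 594 FP and total fluorescence read at 555/632 nm.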
Active calls of the source: *; ? = inconclusive; . = no result given; [ ] = dose if it differs, or a comment. Unless noted, calls come from the whole dose curve; as a rule, active = well fitted curve in the direction sought with a large enough effect; inconclusive = small, poorly fitted or top-dose-only effect, or another doubt; inactive = no such curve, though single readings can be large; an effect the other way counts as inactive or inconclusive. Unless noted, % is set by controls: 0 for no effect and ±100 for the full control effect; potency is the fitted concentration of half-maximal effect.

SMILES | Tau ThT inhib | TRb SRC2 PPI | RGS12 GoLoco inh | Tau FP inhib | TR SRC2 fluor cs | Tau fluor cs
COC(=O)c1sc2nc(C)c([N+](=O)[O-])c(C)c2c1N | 3.16µM* | -2.8% | -7.5% | -2.8% | -4.1% | -24.7%
CC[C@H]1C(c2ccc(F)cc2)=NN(c2ccccc2)[C@@H]1CO | ? | -0.8% | -62.3%[88.7 µM] | ? | -1.3% | 22.4µM*[quencher]
COC(=O)c1ccc2c(c1)C(C)(C)C(/C=C/c1ccc(O)cc1)=[N+]2C | 12.6µM* | ? | 129.6% | ? | ? | ?
C/[N+]([O-])=C/c1c(OCc2ccc(Cl)cc2Cl)ccc2ccccc12 | 0.4% | -3.4% | 2.9% | 1.3% | -1.5% | 4.5%
COc1ccc(Nc2cc(C)nc(NCc3ccccc3)n2)cc1 | ? | -5.5% | 9.6% | 3.8% | -2.8% | 35.5µM*[quencher]
CCc1ccc2c(c1)C(=O)C(=O)N2CC(=O)Nc1ccc(NC(=O)c2ccccn2)cc1 | 14.1µM* | -0.5% | 7.8% | -3.6% | -2.5% | ?
Oc1ccc(/C=C/c2nc(-c3ccccc3O)n(-c3ccccc3)n2)cc1 | ? | -9.9% | -7.5% | ? | -3.9% | 31.6µM*[quencher]
CCc1ccc(NC(=O)c2sc3nc(C)c(Cl)c(C)c3c2N)cc1 | ? | -0.1% | . | 10.3% | 4.5% | -11.3%
COc1cc(C2C3=C(Nc4nc(N)[nH]c(=O)c42)c2ccccc2C3=O)ccc1O (centres undefined) | 11.2µM* | 2.8% | -17.0% | 13.4% | -10.5% | -26.7%
CC(C)(C)C(=O)Nc1sc(-c2ccccc2)cc1C(=O)O | -14.2% | -3.5% | 5.0% | 15.2% | -4.1% | -7.2%
Cc1nnsc1-c1c(C(=O)O)c(C)nn1-c1ccc(OC(F)(F)F)cc1 | -3.3% | -1.4% | 5.3% | -2.8% | -4.5% | 0.4%
Cc1ccc(S(=O)(=O)NN2C(=O)c3ccccc3NC2c2ccco2)cc1 (centres undefined) | -12.5% | 14.4% | -1.3% | 0.6% | -2.8% | -15.6%
N#Cc1cc2c(OCC(O)CN3CCN(C(c4ccccc4)c4ccccc4)CC3)cccc2[nH]1 (centres undefined) | -11.8% | 7.6% | -0.2% | 28.2µM* | -1.7% | ?
COc1ccc(NC(=O)CC2Nc3ccccc3NC2=O)cc1 (centres undefined) | -14.4% | 3.2% | . | 0.6% | 4.8% | -8.9%
COc1ccc(OC)c(/C=N/N(C)c2ccccc2)c1 | 12.6µM* | -9.0% | -12.8% | 5.5% | -2.7% | 11.2µM*[quencher]
CCCCC/C=C\C[C@H](O)/C=C/C=C\C/C=C\CCCC(=O)O | 3.1% | -1.3% | -3.9% | -4.5% | -5.6% | -1.7%
CCN(CC)c1ccc(C(=C2C=CC(=[N+](CC)CC)C=C2)c2ccccc2)cc1 | . | -7.9% | . | . | 0.2% | .
COc1ccnc(CSC(N)=Nc2cccc(C(F)(F)F)c2)c1 | 17.8µM* | 0.3% | -3.7% | ? | 5.2% | ?
Cc1c(O)ccc(/C(Cc2ccc3ccccc3n2)=N\O)c1O | -11.6% | 11.7% | 11.1% | 3.0% | 0.4% | -23.0%
O=C(NCc1ccccc1)c1ccc(NC(=O)N2CC3CCCN3c3ccccc32)cc1 (centres undefined) | -9.2% | -0.5% | . | 11.6% | 0.6% | ?
C[N+](C)([O-])CCC=C1c2ccccc2CCc2ccccc21 | . | . | 9.1%[14.2 µM] | . | . | .
Cc1ccc2[nH]c(=O)c(CN(C(=O)c3cccc([N+](=O)[O-])c3)C(C)(C)C)cc2c1 | -7.8% | 4.8% | 6.1% | 2.5% | 1.8% | -13.3%
C=CCNC(=O)c1ccc([N+](=O)[O-])c(Cl)c1 | 6.0% | -0.8% | 0.4% | 8.2% | -2.0% | 3.4%
CCOC(=O)c1c(CSc2ccccc2)n(C)c2cc(Br)c(O)c(CN(C)C)c12 | -17.2% | 7.1% | 22.4µM* | -2.0% | 1.3% | -22.9%
CCc1cccc2c(C(=O)CSc3nncn3-c3ccccc3OC)c[nH]c12 | 3.4% | 0.0% | -54.7% | -2.5% | 89.1µM*[quencher] | 0.6%
CCN1CCc2nc3sc(C(=O)c4ccccc4)c(N)c3cc2C1 | 8.91µM* | 4.2% | . | -12.1% | -3.3% | 15.8µM*[quencher]
COc1cccc(C(=O)Nc2ccc3nc(N4CCOCC4)cc(C)c3c2)c1 | 5.01µM* | -8.2% | 5.6% | 13.2% | -6.3% | ?
O=C(Nc1cccc(Cl)c1)Nc1nnc(CC2=CCCCC2)s1 | 11.5% | 0.2% | -1.5% | 11.2µM* | 0.1% | ?

Compound activity deposited in PubChem BioAssay by National Center for Advancing Translational Sciences (NCATS).
